Assay [1] deals with TRPM6.
The subject of assay [2] is TSSK1B.
Assay [3] relates to TXK.
Assay [4] has as its system TYK2(JH1domain-catalytic).

What is called Kd is the free concentration of one partner at which half of the binding sites on the other are occupied at equilibrium, for simple one-to-one binding.
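Note: kd values determined as follow-up on hits from a single-replicate KINOMEscan panel screen.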

In the case of `Cn1ccc2ncnc(Oc3ccc(Nc4nc5ccccc5[nH]4)cc3)c21`, in assay [1], the Kd was over 10 µM. In turn, `CCCc1ccc(S(=O)(=O)NC2CCN(c3ccnc(Nc4ccc(F)cc4)n3)C2)cc1` (centres unmarked) [GSK1379715] showed a Kd in assay [2] of over 10 µM. With `Cc1cccc(-c2cc(Nc3ccncc3)c3ccccc3n2)n1` [GSK223675], the Kd in assay [3] was over 10 µM. For `Cl.Oc1ccc(-c2nc(-c3ccccc3)[nH]c2-c2ccncc2)cc1` [SB-428218], the Kd in assay [4] is over 10 µM. In assay [4], `Cc1csc(-c2nc(Nc3ccncc3)c3ccccc3n2)n1` [GW869640] had a Kd of over 10 µM.

The values above are taken from article PMC5540273 (PLoS ONE, 2017).
